Results on 2 compounds are retold here after PubChem BioAssay (NCATS).

The structures appear in SMILES notation. “And” between values parts separate entries of the source, which are not always exact repeats. Equal entries are not always repeated. Records with an inconclusive call do not appear. Where a structure was tested more than once in an assay, its records may differ in their call. The source made the active and inactive calls. Unless noted, calls follow the shape of the dose curve; as a rule, active = well fitted curve in either direction with a large enough effect (not every such curve was filed as active); inconclusive = small, poorly fitted or top-dose-only effect, or another doubt; inactive = flat fitted curve, though single readings scatter. Some results are limits rather than exact numbers.

A short description of experiment [1]: AP1 Signaling Pathway (AID 357).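 Also: ME-180 reporter cells stimulated with EGF at its EC50 level; % is scaled to controls: 0 for no effect and ±100 for the full control effect.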 Particulars: ME-180 AP-1-bla reporter, EGF-induced, beta-lactamase ratio, 5 h. The method, boiled down:
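First, ME-180 AP-1-bla cells were cultured overnight at 37 °C in low-serum Opti-MEM. Next, titrated compounds with EC50 EGF were incubated 5 hours. Finally, CCF4 was added for 2.5 hours and the 460/530 nm ratio recorded.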

A short description of experiment [2]: NFAT Signaling Pathway (AID 444).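 Also: carbachol stimulus at about its EC50 of 1 µM final; % is scaled to controls: 0 for no effect and ±100 for the full control effect.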 To be noted: Jurkat NFAT-bla M1, carbachol, beta-lactamase ratio, 5 h. The method, boiled down:
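Jurkat cells carrying an NFAT-driven β-lactamase reporter and co-transfected muscarinic M1 receptor were treated with compound plus carbachol (1 uM final, an EC50 level) for 5 h at 37 °C. CCF4 loading followed for 1 h at RT; 460/530 nm ratio gave %activity.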

Experiment [3] is described as follows: Stat Signaling Pathway (AID 446).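 Also: ME-180 cervical cancer cells given 40 pM IL-6 alongside compound; SIE-controlled beta-lactamase reporter measured as 460/530 nm FRET emission ratio; % is scaled to controls: 0 for no effect and ±100 for the full control effect.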 To be noted: ME-180 (cervical carcinoma) SIE beta-lactamase reporter, IL-6 stimulated, 5 h. The method, boiled down: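 FRET read-out (405 nm excitation, 460/530 nm emission) of a beta-lactamase reporter under a STAT-inducible element in ME-180 cervical carcinoma cells. Cells with compound receive 40 pM IL-6 for 5 h. Values are normalised to AC90 stimulation and AC90 JAK-inhibitor controls.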

Experiment [4] deals with Glucocorticoid receptor (Homo sapiens) (UniProt P04150). Briefly: GR-GFP Redistribution (AID 450;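 active = compounds whose dose series gives a full or clear partial fitted curve of increased nuclear translocation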; also: potency is read from the fitted curve at half-maximal effect). Particulars: U2OS GR-GFP nuclear translocation, laser cytometry, 2 h.
Chain of Glucocorticoid receptor (Homo sapiens) (P04150 whole entry, looked up, the tested form may be a part): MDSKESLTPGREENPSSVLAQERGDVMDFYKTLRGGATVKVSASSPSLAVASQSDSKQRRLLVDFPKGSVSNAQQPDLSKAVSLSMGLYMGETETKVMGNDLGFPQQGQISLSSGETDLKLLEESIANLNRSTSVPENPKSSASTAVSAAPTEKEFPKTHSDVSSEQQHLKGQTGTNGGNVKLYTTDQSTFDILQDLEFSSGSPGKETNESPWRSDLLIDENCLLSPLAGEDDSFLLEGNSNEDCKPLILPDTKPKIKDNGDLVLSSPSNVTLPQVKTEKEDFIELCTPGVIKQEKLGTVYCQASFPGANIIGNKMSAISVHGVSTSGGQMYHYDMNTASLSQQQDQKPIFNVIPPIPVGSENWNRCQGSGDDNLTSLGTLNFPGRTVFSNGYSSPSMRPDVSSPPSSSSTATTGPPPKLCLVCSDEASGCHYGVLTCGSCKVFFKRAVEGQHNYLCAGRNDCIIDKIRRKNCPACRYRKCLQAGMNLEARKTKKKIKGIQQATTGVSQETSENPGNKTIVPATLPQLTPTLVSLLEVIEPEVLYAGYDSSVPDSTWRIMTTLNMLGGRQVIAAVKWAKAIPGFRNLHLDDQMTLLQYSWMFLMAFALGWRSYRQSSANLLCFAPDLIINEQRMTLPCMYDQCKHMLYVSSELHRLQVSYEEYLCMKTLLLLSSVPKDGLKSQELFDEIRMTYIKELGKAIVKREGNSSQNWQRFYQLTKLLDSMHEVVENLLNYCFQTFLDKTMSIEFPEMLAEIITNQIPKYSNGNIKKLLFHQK
Experiment [5] has the same target. Briefly: GR-EFC Redistribution (AID 451; calls by dose curve; also: potency is read from the fitted curve at half-maximal effect). To be noted: CHO-K1 GR-EFC translocation, beta-gal luminescence, 2 h. The method, boiled down: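 CHO-K1 cells stably expressing nuclear-localized β-gal enzyme acceptor and GR fused C-terminally to the enzyme donor fragment; ligand-driven nuclear translocation restores β-gal by complementation. Compounds titrated up to 46 uM final, 2 h at 37 °C; luminescence read.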

Experiment [6] concerns the target Mitogen-activated protein kinase 10 (Mus musculus) (UniProt Q61831). Kind of experiment: JNK3 AlphaScreen Assay (AID 530).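 Also: kinase came from lysate of stimulated human HepG2 cells.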 Also: potency is read from the fitted curve at half-maximal effect. Particulars: JNK3 lysate, c-Jun phosphorylation; series mostly up to 57.1 µM. A digest of the protocol:
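Phosphorylation of biotinylated GST-cJun(1-79) at Ser73 is measured by AlphaScreen proximity luminescence. Enzyme is JNK3 in HepG2 lysates activated with interleukin-1beta and tumor necrosis factor alpha; ATP is 10 uM final.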

In experiment [7] the target is 3',5'-cyclic-AMP phosphodiesterase 4B (Homo sapiens) (UniProt Q07343). Kind of experiment: qHTS Assay for Inhibitors of PDE-IV (AID 607; active = well fitted activation curve with a large enough effect in the main read-out, with a control signal flat, not every such curve was filed as active; also: % of control where 0% means no effect). Particulars: HEK293 ACTOne CNG channel cells, membrane potential fluorescence; series mostly up to 22.9 µM. The method, boiled down:
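Cell-based read-out of cAMP via a modified cyclic nucleotide-gated channel and membrane potential dye (535/590 nm) in HEK293 cells expressing PDE4 endogenously. Compounds tested up to 22.9 uM final; 100 uM RO 20-1724 reference.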

In experiment [8] the target is Guanine nucleotide-binding protein G(i) subunit alpha-1 (Homo sapiens) (UniProt P63096). Kind of experiment: qHTS Assay for Inhibitors of RGS12 GoLoco Motif Activity (Green Fluorophore) (AID 879; active = well fitted curve in the direction sought with a large enough effect; an effect the other way counts as inactive or inconclusive;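 also: 0% = labeled peptide with Gαi1 and full inhibition = labeled peptide alone without protein; negative values mean loss of peptide binding seen as reduced polarization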). To be noted: Galphai1/FITC-RGS12 GoLoco peptide, fluorescence polarization; series mostly up to 57.1 µM. The method, boiled down:
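A drop in FITC polarization marked displacement of the FITC-tagged RGS12 GoLoco peptide (10 nM) from Gαi1 (50 nM). Compounds were incubated 10 min at room temperature in Tris pH 7.5 buffer containing 150 mM NaCl, 0.1 mM GDP and 0.05% NP40; unlabeled peptide titration served as control.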
(qHTS replaces the single test concentration by a dilution series.)

Experiment [9] addresses Pyruvate kinase (Leishmania mexicana) (UniProt Q27686). Briefly: qHTS Validation Assay for Inhibitors of Leishmania Mexicana Pyruvate Kinase (AID 945; active = well fitted curve in the direction sought with a large enough effect; an effect the other way counts as inactive or inconclusive;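 also: 0% = DMSO only neutral control wells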). Particulars: purified L. mexicana pyruvate kinase, enzyme activity, E451W mutant enzyme; series mostly up to 57.5 µM. The method, boiled down:
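Luminescent ATP detection (PKLight) after a 1 h room-temperature reaction of 0.2 nM LmPYK E451W mutant with 0.5 mM PEP and 0.1 mM ADP at pH 7.2. Activity is normalized to DMSO-only control wells.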

Experiment [10] addresses alpha-glucosidase (Oryza sativa, rice) (UniProt Q653V4). Briefly: Counterscreen for Glucocerebrosidase Inhibitors: qHTS Assay for Rice alpha-Glucosidase at pH 5.0 (AID 997; active = well fitted curve in the direction sought with a large enough effect; an effect the other way counts as inactive or inconclusive;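 also: 0% = full activity with enzyme and -100% = basal without enzyme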). Particulars: rice alpha-glucosidase enzyme activity; series mostly up to 76.9 µM. The method, boiled down:
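Endpoint fluorogenic assay at pH 5.0: compounds (0.7 nM to 77 uM) titrated against 4 nM rice enzyme and 400 uM 4-MU-alpha-glucoside for 20 min at room temperature; NaOH/glycine stop, read ex 365/em 440 nm, Hill-fitted AC50.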
On the technique in general: A counterscreen serves to expose hits that act by an unwanted route or on another target.

A short description of experiment [11]: qHTS Assay for Lipid Storage Modulators (AID 1519; calls by dose curve). Particulars: Drosophila S3 cells, BODIPY lipid droplet/cell ratio, laser cytometry, cells loaded with oleic acid; for activity change, negative = inhibition: at 25.7 µM (top of the series). The method, boiled down: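 Cells seeded at 5,000 per well were treated with compounds over a concentration series and loaded with oleic acid (400 uM, as added). Lipid droplet fluorescence (488 nm excitation, 500-530 nm channel) was read by laser-scanning cytometry and normalized to 20 uM Triacsin C.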

Experiment [12] concerns the target Cytochrome P450 1A2 (Homo sapiens) (UniProt P05177). Briefly: p450-cyp1a2 (AID 410; calls by dose curve;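 also: -100% = full effect of reference inhibitor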). To be noted: recombinant CYP1A2, luciferin-ME demethylation, luminescence; series mostly up to 57 µM. The method, boiled down: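 O-Demethylation of luciferin 6' methyl ether by human CYP1A2 is monitored as luciferase luminescence. Substrate sits at Km (100uM); enzyme is 20nM. Values are scaled to 57 uM furafylline as maximal inhibition.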

The target of experiment [13] is ATP-dependent 6-phosphofructokinase (Trypanosoma brucei brucei) (UniProt O15648). Briefly: qHTS Assay to Find Inhibitors of T. brucei phosphofructokinase: hit validation (AID 492961; active = well fitted curve in the direction sought with a large enough effect; an effect the other way counts as inactive or inconclusive;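 also: luminescence reports ADP formed as PFK phosphorylates fructose-6-phosphate with ATP; % is scaled to controls: 0 for no effect and ±100 for the full control effect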). To be noted: T. brucei PFK, ADP-Glo luminescence; series mostly up to 24.3 µM. A digest of the protocol: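 Reaction: 0.1 M triethanolamine pH 8.0, 5 mM MgCl2, F6P 0.5 mM, ATP 0.1 mM, PFK 1.25 nM, 45 min RT. Read-out: ADP-Glo luminescence. Analysis: concentration-response fits, classed by r2 and efficacy.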
Chain of ATP-dependent 6-phosphofructokinase (Trypanosoma brucei brucei) (O15648 whole entry, looked up): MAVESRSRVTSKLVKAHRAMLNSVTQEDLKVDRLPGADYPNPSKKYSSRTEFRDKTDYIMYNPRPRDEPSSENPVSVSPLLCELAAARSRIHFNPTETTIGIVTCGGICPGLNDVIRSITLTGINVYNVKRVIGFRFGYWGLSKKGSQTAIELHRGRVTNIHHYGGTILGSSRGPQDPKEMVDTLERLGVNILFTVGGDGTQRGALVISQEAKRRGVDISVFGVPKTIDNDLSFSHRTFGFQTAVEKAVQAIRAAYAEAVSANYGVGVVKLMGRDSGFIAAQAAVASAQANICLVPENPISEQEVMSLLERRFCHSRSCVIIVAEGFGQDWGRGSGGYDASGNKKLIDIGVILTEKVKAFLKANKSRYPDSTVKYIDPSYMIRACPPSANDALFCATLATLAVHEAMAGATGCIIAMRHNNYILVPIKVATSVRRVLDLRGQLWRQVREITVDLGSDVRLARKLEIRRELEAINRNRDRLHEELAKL

Experiment [14] addresses Luciferin 4-monooxygenase (Photinus pyralis) (UniProt P08659). Briefly: Biochemical firefly luciferase enzyme assay for NPC (AID 624030; active = well fitted curve in the direction sought with a large enough effect; an effect the other way counts as inactive or inconclusive;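 also: purified P. pyralis luciferase at 10 nM with luciferin and ATP substrate; 0% = DMSO and -100% = full luciferase inhibition by PTC124 control; nearly all actives have a fitted effect of over 70% in size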). Particulars: purified P. pyralis luciferase, luminescence, 5 min; series mostly up to 58.6 µM. A digest of the protocol: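 Counter-screen for direct inhibition of the luciferase enzyme by approved-drug library compounds, run at 10 nM enzyme in 50 mM Tris acetate (final). Luminescence was read within 5 min of enzyme-buffer addition and normalized to PTC124 versus DMSO (0%).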

Experiment [15] is described as follows: qHTS profiling for inhibitors of Plasmodium falciparum proliferation (AID 504749; active = well fitted curve in the direction sought with a large enough effect; an effect the other way counts as inactive or inconclusive;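 also: 0% = DMSO vehicle and full inhibition = artemisinin control; nearly all actives have a fitted effect of over 60% in size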). To be noted: P. falciparum in erythrocytes, SYBR Green DNA, 72 h, at 28.7 µM (top of the series). A digest of the protocol: (§1)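 Quantitative HTS: compounds pinned into medium, infected erythrocytes added (0.3% parasitemia, 2.5% hematocrit), 72 h culture at 37 C under 5% CO2. Saponin/Triton lysis with SYBR Green I, overnight RT, then fluorescence read.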

Experiment [16] relates to AS120. The experiment is described as above. To be noted: P. falciparum in erythrocytes, SYBR Green DNA, 72 h; series mostly up to 28.7 µM. A digest of the protocol: as §1
The test system of experiment [17] is CP238. The description is as above. To be noted: P. falciparum in erythrocytes, SYBR Green DNA, 72 h; series mostly up to 12.8 µM. The method, boiled down: as §1
The test system of experiment [18] is FAB9. Described as above. Particulars: P. falciparum in erythrocytes, SYBR Green DNA, 72 h; series mostly up to 12.8 µM. A digest of the protocol: as §1
[19] abbreviates: measured here: cell count channel max response.
Where [20] appears, read: measured here: lipid channel max response.
[21] abbreviates: at 7.69 µM (top of the series) unless noted.

Chain of 3',5'-cyclic-AMP phosphodiesterase 4B (Homo sapiens) (Q07343 whole entry, looked up): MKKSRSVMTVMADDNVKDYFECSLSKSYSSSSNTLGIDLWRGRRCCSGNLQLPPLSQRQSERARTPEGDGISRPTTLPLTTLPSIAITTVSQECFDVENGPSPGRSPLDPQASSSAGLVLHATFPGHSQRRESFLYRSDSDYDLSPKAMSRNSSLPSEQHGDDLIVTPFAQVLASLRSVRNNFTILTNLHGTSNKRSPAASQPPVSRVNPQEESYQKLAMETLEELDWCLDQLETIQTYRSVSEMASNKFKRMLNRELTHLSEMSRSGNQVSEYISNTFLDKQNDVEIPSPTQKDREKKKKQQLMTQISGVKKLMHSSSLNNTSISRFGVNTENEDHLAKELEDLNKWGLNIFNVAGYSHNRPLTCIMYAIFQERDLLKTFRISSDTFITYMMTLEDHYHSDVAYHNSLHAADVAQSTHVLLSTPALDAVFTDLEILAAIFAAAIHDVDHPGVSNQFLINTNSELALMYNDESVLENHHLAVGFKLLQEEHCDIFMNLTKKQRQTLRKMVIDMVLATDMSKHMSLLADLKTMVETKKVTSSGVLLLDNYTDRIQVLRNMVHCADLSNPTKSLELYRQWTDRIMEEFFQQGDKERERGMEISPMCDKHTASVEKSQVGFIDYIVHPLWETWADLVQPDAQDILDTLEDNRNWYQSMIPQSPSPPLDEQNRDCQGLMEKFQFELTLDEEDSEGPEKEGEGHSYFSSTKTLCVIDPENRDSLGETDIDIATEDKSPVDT
Chain of Guanine nucleotide-binding protein G(i) subunit alpha-1 (Homo sapiens) (P63096 whole entry, looked up): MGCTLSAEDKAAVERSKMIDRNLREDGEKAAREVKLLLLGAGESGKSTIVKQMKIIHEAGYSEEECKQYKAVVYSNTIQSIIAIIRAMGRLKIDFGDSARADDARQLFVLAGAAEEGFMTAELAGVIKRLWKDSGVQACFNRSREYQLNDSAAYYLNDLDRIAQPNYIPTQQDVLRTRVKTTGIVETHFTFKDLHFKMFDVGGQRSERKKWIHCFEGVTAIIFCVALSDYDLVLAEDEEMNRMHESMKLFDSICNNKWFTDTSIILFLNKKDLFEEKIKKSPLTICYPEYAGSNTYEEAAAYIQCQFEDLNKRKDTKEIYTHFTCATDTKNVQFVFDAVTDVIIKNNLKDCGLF
Chain of Cytochrome P450 1A2 (Homo sapiens) (P05177 whole entry, looked up): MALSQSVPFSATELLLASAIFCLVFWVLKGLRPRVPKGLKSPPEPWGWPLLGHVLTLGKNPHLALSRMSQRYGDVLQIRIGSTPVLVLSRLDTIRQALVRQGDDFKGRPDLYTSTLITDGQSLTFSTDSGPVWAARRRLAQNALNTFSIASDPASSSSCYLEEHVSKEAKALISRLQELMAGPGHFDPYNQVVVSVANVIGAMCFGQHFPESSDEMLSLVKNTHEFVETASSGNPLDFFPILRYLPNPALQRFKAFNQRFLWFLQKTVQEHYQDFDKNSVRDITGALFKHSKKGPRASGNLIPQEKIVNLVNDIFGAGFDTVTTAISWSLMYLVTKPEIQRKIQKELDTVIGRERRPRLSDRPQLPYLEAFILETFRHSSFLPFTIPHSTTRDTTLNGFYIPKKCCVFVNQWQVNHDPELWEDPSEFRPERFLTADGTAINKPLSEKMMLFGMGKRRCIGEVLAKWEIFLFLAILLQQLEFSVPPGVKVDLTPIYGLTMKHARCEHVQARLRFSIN
Chain of Luciferin 4-monooxygenase (Photinus pyralis) (P08659 whole entry, looked up): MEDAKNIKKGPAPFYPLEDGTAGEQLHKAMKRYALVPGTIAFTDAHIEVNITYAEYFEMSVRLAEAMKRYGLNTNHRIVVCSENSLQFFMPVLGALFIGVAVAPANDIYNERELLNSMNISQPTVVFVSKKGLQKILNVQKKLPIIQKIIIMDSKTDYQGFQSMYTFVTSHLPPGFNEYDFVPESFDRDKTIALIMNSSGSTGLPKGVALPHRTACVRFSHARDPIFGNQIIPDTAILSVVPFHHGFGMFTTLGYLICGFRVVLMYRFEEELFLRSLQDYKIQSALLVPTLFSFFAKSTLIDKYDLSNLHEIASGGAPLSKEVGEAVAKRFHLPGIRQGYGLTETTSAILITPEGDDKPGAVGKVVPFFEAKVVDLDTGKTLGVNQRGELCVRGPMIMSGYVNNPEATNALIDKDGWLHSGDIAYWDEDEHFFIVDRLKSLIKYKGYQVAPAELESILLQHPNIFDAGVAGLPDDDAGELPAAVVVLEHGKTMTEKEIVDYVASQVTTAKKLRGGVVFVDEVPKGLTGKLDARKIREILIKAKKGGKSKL
Chain of Pyruvate kinase (Leishmania mexicana) (Q27686 2-499 E452W): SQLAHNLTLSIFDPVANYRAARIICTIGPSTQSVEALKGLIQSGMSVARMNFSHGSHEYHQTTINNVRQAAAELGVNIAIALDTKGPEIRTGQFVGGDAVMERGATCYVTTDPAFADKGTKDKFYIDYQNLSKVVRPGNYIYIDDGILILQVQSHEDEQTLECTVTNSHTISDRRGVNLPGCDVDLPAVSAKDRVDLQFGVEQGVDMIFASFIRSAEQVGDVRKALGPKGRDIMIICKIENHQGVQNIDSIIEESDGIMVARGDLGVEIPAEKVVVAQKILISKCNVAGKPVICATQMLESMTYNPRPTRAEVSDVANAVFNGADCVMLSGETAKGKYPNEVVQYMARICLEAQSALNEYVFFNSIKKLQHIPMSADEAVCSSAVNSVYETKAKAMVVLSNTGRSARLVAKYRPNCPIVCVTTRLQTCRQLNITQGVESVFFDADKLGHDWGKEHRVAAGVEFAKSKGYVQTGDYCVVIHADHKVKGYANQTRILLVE

Consider `CN1CCc2cccc3c2[C@@H]1Cc1ccc(O)c(O)c1-3`, for which the activity change, negative = inhibition was -20.2% (inactive) in experiment [1] (at 17.2 µM (top of the series)); -26.6% (inactive) in [1] (at 38 µM (top of the series)); -6.25% (inactive) in experiment [2] (at 17.2 µM (top of the series)); -15.4% (inactive) in [2] (at 38 µM (top of the series)); 2.32% (inactive) in [11]. For the same compound, the activity, negative = inhibition is 1.07% (inactive) in experiment [3] (at 17.2 µM (top of the series)) and -10.2% (inactive) in [3] (at 38 µM (top of the series)). The Potency in experiment [4] was > 46 µM (inactive) and > 20.6 µM (inactive); in experiment [5], > 46 µM (inactive) and > 20.6 µM (inactive); in experiment [6], “inactive and 15.8 µM (active)”. The Potency result in experiment [7] and in experiment [8] was “inactive” each time. Besides, the compound was called inactive in experiment [9] and in experiment [10]. Also, the max response in [11] (setting [19]) turned out to be 2.96%; in [11] (setting [20]), 6.43%.

As to `CCN[C@@H]1C[C@H](C)S(=O)(=O)c2sc(S(N)(=O)=O)cc21`, the activity change, negative = inhibition is -11.2% [at 17.2 µM] (inactive) in [1] (setting [21]), -16.8% [at 17.2 µM] (inactive) in [2] (setting [21]) and -5.41% (inactive) in [11]. Besides, the Potency entry in experiment [12], in experiment [6], in experiment [7], in experiment [16], in experiment [17] and in experiment [18] was “inactive” in each case. The figures for the activity, negative = inhibition in experiment [3] (setting [21]), in [15] (parasite line A) and in [15] (parasite line B) were -13.1% [at 17.2 µM] (inactive), 7.35% (inactive) and 9.64% (inactive), respectively. Besides, the Potency in experiment [4] and in experiment [5] was > 20.6 µM (inactive) in each case. Further, the results for the max response in [11] (setting [19]) and in experiment [11] (setting [20]) were -1.77% and -5.35%, respectively. Moreover, the compound was classed as inactive in experiment [13] and in experiment [14].
